ATXN viability: cell viability loss in ATXN counter-screen; S2 cells (HEK-293 line with an ATXN2-luciferase reporter) viability, CellTiter-Fluor protease fluorescence, 24 h; actives 0.49% (n = 400,000); AID 651635; Potency, µM (doses to about 56.7 µM), hits mostly cytotoxic; note: nearly all actives have a fitted effect of over 40% in size
ATXN2 expr inh: inhibitors of ATXN2 expression; HEK-293 ATXN2-luciferase reporter, luminescence, 24 h; Potency, µM (series often up to 57 µM), actives largely listed as inhibitors; actives 0.72% (n = 360,000); note: nearly all actives have a fitted effect of over 55% in size
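qHTS (up to 57 uM final) was run with 24 h compound exposure of reporter cells at 37 °C. Each well was multiplexed: SteadyGlo luminescence measured ATXN2-luciferase expression after a fluorogenic Gly-Phe-AFC viability readout (25 uM final).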
A549 viability: counter-screen for Nrf2 inhibitors: cytotoxicity in A549 cells; A549 ARE-Fluc cells, CellTiter-Fluor viability, 18-24 h; Potency, µM (top dose mostly 46 µM), actives largely listed as inhibitors; actives 0.16% (n = 390,000); AID 504648
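Cytotoxicity counterscreen: CellTiter-Fluor fluorescence was measured in A549 ARE_Fluc cells after 18-24 h of compound exposure in a concentration series. The subsequent BugLite luminescent read reports ARE-luciferase activity.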
Nrf2 inh: blocks Nrf2 signaling; Potency, µM (doses to about 46 µM), actives largely listed as inhibitors; A549 ARE-Fluc reporter, luciferase luminescence, 18-24 h; actives 2.1% (n = 360,000); note: nearly all actives have a fitted effect of over 60% in size
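A549 ARE_Fluc cells (5000/well, 5% FBS OPTI-MEM) pre-incubated 2 h, then treated with compounds 18-24 h at 37C/5% CO2 in concentration-response. CellTiter-Fluor viability read first; BugLite luciferase luminescence after 15 min at room temperature gives Nrf2 activity.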
Nrf2 ARE act: activates Nrf2 signaling; actives 0.31% (n = 410,000); AREc32 ARE-luciferase reporter (MCF7-derived line), luminescence, 24 h; Potency, µM (series often up to 46.1 µM), actives largely listed as activators; note: nearly all actives have a fitted effect of over 65% in size
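For detection, Steady-Glo was added and plates sat 30 min at RT; before that, AREc32_Fluc cells grown overnight in OPTI-MEM/5% FBS had been treated with 23 nL compound for 24 hr at 37 deg C.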
A number is an active result; – = inactive; ? = inconclusive; · = not tested or not shown; ! = not active in a repeat; [ ] = dose if it differs, or a comment. A selection: hits, their analogues and other compounds. The true share with any hit is near 2.9%. Calls come from the whole dose curve; as a rule, active = well fitted curve in the direction sought with a large enough effect; inconclusive = small, poorly fitted or top-dose-only effect, or another doubt; inactive = no such curve, though single readings can be large; an effect the other way counts as inactive or inconclusive.

SMILES	ATXN viability	ATXN2 expr inh	A549 viability	Nrf2 inh	Nrf2 ARE act
COc1ccccc1CNC(=S)NC1CCCCC1	–	–	?	14.6µM	–
CC(=O)Nc1ccc(S(=O)(=O)N2CCN=C2SCc2ccc([N+](=O)[O-])cc2)cc1	–	–	–	8.2µM	–
O=C(OCc1nnc(-c2ccccc2)o1)c1ccc(CO)cc1	–	–	–	–	–
CCCCCn1cc2c(c1-c1ccc(Cl)cc1)c(=O)n(C)c(=O)n2C	·	·	–	–	–
CCOC(=O)C1=C(CN2CCN(c3cc(C)ccc3C)CC2)NC(=O)NC1c1ccc(Cl)cc1 (configuration not stated)	·	·	–	21µM	–
COc1ccccc1CNc1nc(NC(C)C)nc2cc(-c3ccccc3)sc12	14µM	20µM	·	·	–
CN(C(=O)COC(=O)c1ccc(C(C)(C)C)cc1)C1CCS(=O)(=O)C1 (configuration not stated)	–	–	–	–	–
CC(C)(C)OC(=O)NS(=O)(=O)Nc1ccccc1Br	·	·	–	–	·
Cc1ccc(S(=O)(=O)N2CCOCC2)cc1C(=O)N1CCN(c2ccc(C(F)(F)F)cn2)CC1	–	–	–	26µM	–
COc1ccc(CNC(=O)Cn2cnc3c(SC)nc(N)nc32)cc1	–	–	–	?	–
CCOC(=O)c1c(C)oc2c1c(C=NCCO)c(O)c1ccccc12	·	–	23µM	15µM	–
c1ccc(CNc2nc(NCCOc3ccccc3)c3sccc3n2)cc1	·	28µM	·	·	–
Nc1ncnc2oc(-c3ccco3)c(-c3ccco3)c12	–	?	–	14.6µM	–
CCCCCN=Cc1c(C)[nH]n(-c2nc3ccccc3s2)c1=O	–	12.6µM	–	?	–
Cc1cccc(OCC(=O)Nc2ccc3c(c2)nc(CCNC(=O)c2ccco2)n3C)c1	·	·	–	–	–
COc1cc(Cl)c(NC(=O)CCS(=O)(=O)c2cc3c(cc2Cl)NC(=O)CO3)c(OC)c1	–	–	–	?	–
COC(=O)[C@@]1(Cc2ccc(OC)cc2)[C@@H]2C(=CC(=O)[C@H]2CC(=O)C(=O)N2CCCC2)CN1C(=O)c1ccccc1	28µM	?	–	–	–
O=S1(=O)N=C(Oc2cccc(Cl)c2)c2ccccc21	·	·	–	–	·
CC#C[C@]1(O)CC[C@H]2[C@@H]3CCC4=CC(=O)CCC4=C3[C@@H](c3ccc(N(C)C)cc3)C[C@@]21C	–	15µM!	–	23µM	–
COc1ccc(CNC(=O)c2sc3nc4c(c(C(F)(F)F)c3c2N)CCC4)cc1OC	–	–	–	23.1µM	–
CC(C)(C)C(=O)/C(=C/c1ccc(Cl)cc1)n1cncn1	10µM	·	–	?	?
COc1cc(/C=C/C(=O)O[C@H]2CC[C@]34C[C@]35CC[C@]3(C)[C@@H]([C@H](C)CCC=C(C)C)CC[C@@]3(C)[C@@H]5CC[C@H]4C2(C)C)ccc1O	–	–	·	·	·
COc1cc(CN(C(=O)c2ccccc2[N+](=O)[O-])c2ccccn2)cc(OC)c1OC	–	–	–	–	–
O=C(CS(=O)Cc1ccco1)NC/C=C\COc1cc(CN2CCCCC2)ccn1 (configuration not stated)	–	–	·	·	·
COc1ccc(-c2cn3nc(N4CCCC(C(=O)NCc5ccccc5Cl)C4)sc3n2)cc1 (configuration not stated)	·	·	–	?	–
SMILES	ATXN viability	ATXN2 expr inh	A549 viability	Nrf2 inh	Nrf2 ARE act
COc1ccc(CN2Cc3ccccc3OC(c3ccccc3OC)C2)c(O)c1 (configuration not stated)	–	·	·	·	·
COc1ccc(-c2noc(CSc3nnc(-c4ccncc4)n3-c3ccc(OC)cc3)n2)cc1	–	–	–	?	–
Cc1cc2c(cc1C1(c3ccc(C(=O)O)cn3)CC1)C(C)(C)CCC2(C)C	·	–	·	·	·
COc1cc(N(C)C)ccc1C=c1c2ccccc2n2c1cc(-c1ccccc1)[n+]2C	12µM	12µM	?	15µM	–
O=C(CSCc1ccc(F)cc1)N1CCN(c2ccccc2)CC1	–	–	–	?	–
C=C(c1ccccc1C)[n+]1ccccc1	–	–	–	18.4µM	–
